Experimental data as given in PubChem BioAssay AID602295 (Broad Institute, 2012).
Active and inactive are the calls of the source.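 How the source made its calls: active means every separate test run called active, meaning the signal drops and a potency is fitted within twice the top valid dose; inconclusive means runs disagree, poor fit, or flat partial inhibition; inactive means all runs inactive, flat, opposite direction or too weak.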

Each compound was assayed against Mitogen-activated protein kinase 3 (Homo sapiens) (UniProt P27361) (assay: ERK1 kinase inhibitors, dose response, selectivity assay for Dyrk1A inhibitor NFAT project, biochemical, ADP-Glo luminescence, cherry pick, set 2 (AID 602295)). Settings: 120 min; series mostly up to 10 µM; activity change, negative = inhibition: at the top concentration.
Chain of Mitogen-activated protein kinase 3 (Homo sapiens) (P27361 whole entry, looked up): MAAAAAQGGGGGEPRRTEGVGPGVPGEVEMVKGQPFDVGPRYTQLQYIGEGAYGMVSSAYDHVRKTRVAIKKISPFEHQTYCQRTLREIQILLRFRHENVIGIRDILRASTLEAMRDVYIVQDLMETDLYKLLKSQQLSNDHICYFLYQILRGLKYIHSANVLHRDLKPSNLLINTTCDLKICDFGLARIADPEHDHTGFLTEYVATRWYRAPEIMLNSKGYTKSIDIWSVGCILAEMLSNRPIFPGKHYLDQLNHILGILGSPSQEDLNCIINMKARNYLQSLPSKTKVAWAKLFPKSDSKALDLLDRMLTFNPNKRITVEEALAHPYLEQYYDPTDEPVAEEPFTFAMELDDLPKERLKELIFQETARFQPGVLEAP

Activity change, negative = inhibition, inactive:
COc1cccc(Nc2ncnc3sc(C)cc23)c1 -2.65%
COc1cccc(Nc2ncnc3ccccc23)c1 4.09%
COc1ccc(-c2[nH]ncc2-c2ccc3c(c2)OCCO3)c(O)c1 1.76%
Clc1ccc(CNc2ncncc2-c2ccc3c(c2)OCO3)cc1 20.6%
CCCC(=O)Nc1nc(-c2ccc3c(c2)OCCO3)cs1 -24.3%
Cc1ccsc1CN(C)c1ncnc2ccc(-c3ccoc3)cc12 9.45%
Fc1c(-c2ccc3ncnc(NCc4cccs4)c3c2)ccc2c1OCO2 15.5%
CCN1CCN(Cc2ccc(NC(=O)c3ccc(C)c(/C=C/c4cnc(Nc5cc(N6CCNCC6)nc(C)n5)cn4)c3)cc2C(F)(F)F)CC1 15%
Clc1ccc(CNc2nccc(-c3ccc4cn[nH]c4c3)n2)cc1Cl -3.78%
COc1cccc(Nc2nc(NCCO)c3ccccc3n2)c1 14.1%
COc1ccc2c(Cl)c(C(=O)NCc3ccco3)sc2c1 13.3%
Cc1ccnc(NC(=O)c2cccc(S(=O)(=O)N3CCN(c4ccccc4)CC3)c2)c1 5.59%
CC1Cc2ccccc2N1c1ncnc2nc[nH]c12 (stereo not drawn) -6.05%
CN(C)S(=O)(=O)c1ccc(NC(=O)c2cc3ccccc3o2)cc1 22.8%
Clc1cc(Cl)cc(CNc2cc(-c3ccc4c(c3)OCO4)ncn2)c1 4.5%
Cc1nc(NC(=O)c2ccccc2)sc1-c1csc(N)n1 -10%
CC(Nc1nc(-c2cccnc2)nc2ccccc12)c1ccc(F)cc1 (stereo not drawn) 22.1%
Clc1ccccc1-c1ccc2ncnc(NCc3ccc4c(c3)OCO4)c2c1 0.907%
Cc1nc(CN(C)c2ncnc3ccc(-c4ccc5c(c4)OCO5)cc23)cs1 9.05%
c1nc(NCC2CCCOC2)c2cc(-c3ccc4c(c3)OCO4)ccc2n1 (stereo not drawn) 6.41%
Cc1cc(NCCCn2ccnc2)n2ncc(-c3ccc(Cl)cc3)c2n1 19.3%
c1cncc(CNc2ccnc(-c3ccc4[nH]ncc4c3)n2)c1 8.55%
Clc1cc(Cl)cc(CNc2ncncc2-c2ccc3c(c2)OCO3)c1 10.1%
COc1cccc(Nc2nc(-c3ccc(O)cc3)cs2)c1 18.6%
O=[N+]([O-])c1cc(Nc2nccc(-c3ccc4c(c3)OCO4)n2)cc(C(F)(F)F)c1 19%
c1cncc(CNc2nccc(-c3ccc4cn[nH]c4c3)n2)c1 1.75%
O=c1cc(-c2ccccc2Cl)oc2c(NS(=O)(=O)c3ccccc3C(F)(F)F)ccc(O)c12 14.7%
Cc1noc(NS(=O)(=O)c2ccc(NC(=O)c3oc4ccc(Cl)cc4c3C)cc2)c1C -10.1%
c1cncc(CNc2nccc(-c3ccc4c(c3)OCO4)n2)c1 17.8%
Cc1nc(NC(=O)c2ccccc2)sc1-c1csc(NCc2ccco2)n1 -17.2%
O=C(CSc1nnnn1-c1ccc(O)cc1)Nc1ccc(N2CCOCC2)c(Cl)c1 14.9%
COc1cc(C(=O)Nc2cccc(-c3nncn3C)c2)cc(OC)c1OC -9.92%

outcome, inactive:
CCOC(=O)c1ccc(-c2ccc3ncnc(NCc4ccc(C)o4)c3c2)o1
